{
  "source": "PubChem BioAssay AID2732",
  "about": "(Emory University Molecular Libraries Screening Center, 2010)",
  "note": "About 8,200 (3.7%) of roughly 220,000 compounds were called active. The entries come from a sample that favours actives as a whole. Values without a mark were called inactive.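 Rule for the calls: active = compounds that reduced the stress-induced luciferase reporter signal by more than about 70% of percent inhibition (limit read from the data); inactive = the rest.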",
  "data": [
    {"assay": "inhibitors of CHOP promoter induction, primary screen, cell-based, unfolded protein response, luciferase reporter (AID 2732);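 note: 0% = tunicamycin plus vehicle and 100% = wells without tunicamycin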", "conditions": "CHO-K1 CHOP-promoter luciferase, tunicamycin-induced, 15-18 h; at 10 µM; active compounds read high", "values": [
      {"smiles": "Cc1cccc(OCC(=O)NC(=S)Nc2ccccc2N2CCOCC2)c1", "inhibition": "47.7%"},
      {"smiles": "O=C(NCc1csc(-c2cccs2)n1)C1CC1", "inhibition": "21.8%"},
      {"smiles": "CCOC(=O)C(C)Sc1nc2ccccc2c(=O)n1CC1CCCCC1", "note": "(configuration not stated)", "inhibition": "99.3% (active)"},
      {"smiles": "CCCCCCCCn1c2c(c(=N)c3c1CCC3)CCCC2", "inhibition": "75.5% (active)"},
      {"smiles": "O=C(C[n+]1cc(-c2ccc(Cl)c(Cl)c2)n2c1CCC2)c1cccs1", "inhibition": "-8.35%"},
      {"smiles": "O=C(C1=C(O)C(=O)N(CCOCCO)C1c1ccccn1)c1cccs1", "note": "(configuration not stated)", "inhibition": "8.68%"},
      {"smiles": "CCOC(=O)c1sc2nc(CSc3ccccc3)[nH]c(=O)c2c1C", "inhibition": "63.4%"},
      {"smiles": "CCOC(=O)C1=C(CN2CCc3ccccc32)NC(=O)NC1c1cccc([N+](=O)[O-])c1", "note": "(configuration not stated)", "inhibition": "60.9%"},
      {"smiles": "CCOC(=O)C1=C(c2ccccc2)NC(=S)NC1c1ccc(Cl)cc1", "note": "(configuration not stated)", "inhibition": "18%"},
      {"smiles": "Cn1nc(C(F)(F)F)c(-c2ccc(F)cc2)c1NC(=O)CSCC(=O)O", "inhibition": "-1.35%"},
      {"smiles": "Nc1scc[n+]1Cc1cccc2cccnc12", "inhibition": "12%"},
      {"smiles": "CC(c1ccco1)N(C(=O)Nc1ccccc1)C1CCCCC1", "note": "(configuration not stated)", "inhibition": "36.4%"},
      {"smiles": "FC(F)(F)c1ccc(-n2cn[nH]c2=S)cc1", "inhibition": "9.71%"},
      {"smiles": "O=C(Nc1ccc2c(c1)CCC2)c1cccc(S(=O)(=O)N2CCN(c3ccc(F)cc3)CC2)c1", "inhibition": "78.2% (active)"},
      {"smiles": "CCNS(=O)(=O)c1ccc(NC(=O)Nc2cccc(OC)c2)cc1", "inhibition": "-10.9%"},
      {"smiles": "Cn1c(=O)c2c(nc(N/N=C/c3cccs3)n2Cc2ccc(Br)cc2)n(C)c1=O", "inhibition": "79.6% (active)"},
      {"smiles": "O=C(O)C1CCN(C(=O)c2cc(F)cc3c2OCOC3)CC1", "inhibition": "12.2%"},
      {"smiles": "Cc1cc(NC(=O)CCC2COc3ccccc3O2)no1", "note": "(configuration not stated)", "inhibition": "7.18%"},
      {"smiles": "O=[N+]([O-])c1cccc(-c2nnc3c4ccccc4c4ccccc4n23)c1", "inhibition": "96.5% (active)"},
      {"smiles": "Cc1ccc(NNC(=O)c2c(F)cccc2Cl)cc1Cl", "inhibition": "4.19%"},
      {"smiles": "O=C(Nc1ccc(Cl)cc1)Nc1ccc(C(=O)N2CCOCC2)cc1", "inhibition": "33.4%"},
      {"smiles": "CC1CC2C3CCC4=CC(=O)C=C[C@]4(C)[C@@]3(F)[C@@H](O)C[C@]2(C)[C@@]1(O)C(=O)CO", "note": "(some centres not stated)", "inhibition": "4.18%"},
      {"smiles": "Cc1ccc(C(=O)N/C(=C\\c2ccco2)C(=O)NC2CCS(=O)(=O)C2)cc1", "note": "(configuration not stated)", "inhibition": "10.1%"},
      {"smiles": "Cc1ccc(C2(c3ccc(C)cc3)NC(=O)N(Cc3c(C)noc3C)C2=O)cc1", "inhibition": "92.8% (active)"},
      {"smiles": "CCC(C)NC(=O)CN(C1CCCCC1)S(C)(=O)=O", "note": "(configuration not stated)", "inhibition": "5.15%"},
      {"smiles": "COc1cccc(C(=O)n2ccc(-c3cccs3)n2)c1", "inhibition": "17.3%"},
      {"smiles": "CCC/C(C)=N\\Nc1nc2c(c(=O)n(C)c(=O)n2C)n1C", "inhibition": "6.66%"},
      {"smiles": "CC(C)Cn1c(CN(Cc2ccccc2)Cc2ccccc2)nc2c1c(=O)n(C)c(=O)n2C", "inhibition": "95% (active)"},
      {"smiles": "COc1cc(NC(=O)c2ccc(CNc3c(N4CCCC4)c(=O)c3=O)cc2)cc(OC)c1OC", "inhibition": "-0.87%"},
      {"smiles": "Cc1cc(C(=O)N2CCC(C(=O)O)CC2)c(C(F)(F)F)o1", "inhibition": "1.47%"},
      {"smiles": "CSc1nc(C)cc(SC(C(C)=O)C(=O)Nc2ccccc2)n1", "note": "(configuration not stated)", "inhibition": "9.45%"},
      {"smiles": "CCc1cc(Br)ccc1NC(=O)C1CCCO1", "note": "(configuration not stated)", "inhibition": "-17.3%"},
      {"smiles": "O=C(Cn1c(=O)n(Cc2ccco2)c(=O)c2ccccc21)NCC1CCCO1", "note": "(configuration not stated)", "inhibition": "19%"},
      {"smiles": "CN(C)S(=O)(=O)c1ccc(NC(=O)COC(=O)c2n[nH]c3ccccc23)cc1", "inhibition": "22.3%"},
      {"smiles": "O=C(COc1ccccc1F)NC1CC1", "inhibition": "40%"},
      {"smiles": "CNC(=S)NNC(=O)c1oc2nc(-c3ccccc3)cc(-c3ccco3)c2c1N", "inhibition": "-27.7%"},
      {"smiles": "CSCCC(NS(=O)(=O)c1ccc2c(c1)oc(=O)n2C)C(=O)NCc1ccccc1", "note": "(configuration not stated)", "inhibition": "18.5%"},
      {"smiles": "CCCN(CCC)S(=O)(=O)c1ccc(C(=O)N2CC3CCC(CC3)C2)cc1", "inhibition": "5.98%"},
      {"smiles": "Nc1ccc2nn(-c3ccc(Cl)cc3)nc2c1", "inhibition": "30.4%"},
      {"smiles": "Cc1ccc(N2C(=O)CC(Nc3cccc4ccccc34)C2=O)cc1", "note": "(configuration not stated)", "inhibition": "74.7% (active)"},
      {"smiles": "O=C(CSc1cccc2cccnc12)N/N=C/c1cccnc1", "inhibition": "42.7%"},
      {"smiles": "O=C1N(c2ccccc2)C(=Nc2ccccc2)SC12CC2", "inhibition": "-17.1%"},
      {"smiles": "O=C(NCc1cccnc1)c1ccc(CS(=O)(=O)c2ccc(Br)cc2)o1", "inhibition": "61.7%"},
      {"smiles": "Cc1cc(C)cc(OCC(=O)O/N=C(\\N)Cc2ccc([N+](=O)[O-])cc2)c1", "inhibition": "13.5%"},
      {"smiles": "O=C1CCC(=O)N(O)CCCCCNC(=O)CCC(=O)N(O)CCCCCNC(=O)CCC(=O)N(O)CCCCCN1", "inhibition": "3.7%"},
      {"smiles": "CCNS(=O)(=O)c1ccc(NC(=O)Nc2cccc(C(F)(F)F)c2)cc1", "inhibition": "87.4% (active)"},
      {"smiles": "NC(N)=N/N=C/c1ccc(Cl)c([N+](=O)[O-])c1", "inhibition": "-23.8%"},
      {"smiles": "Cc1ccc(S(=O)(=O)NCCSc2ccccc2)cc1[N+](=O)[O-]", "inhibition": "33.3%"},
      {"smiles": "Oc1ccc(/C=N/NC2=NCCCCC2)c(O)c1", "inhibition": "-12.1%"},
      {"smiles": "Nc1ccccc1SC(C[N+](=O)[O-])c1ccccc1", "note": "(configuration not stated)", "inhibition": "46.3%"},
      {"smiles": "COCCOC(=O)C1=C(C)NC(=O)CC1c1cc2c(cc1Br)OCO2", "note": "(configuration not stated)", "inhibition": "-14.4%"},
      {"smiles": "O=C(Nc1ccccc1Cl)/C(Cl)=C(\\Cl)S(=O)c1ccccc1", "note": "(configuration not stated)", "inhibition": "108% (active)"},
      {"smiles": "Cn1c(SCC(=O)Nc2ccc(Br)cc2F)nnc1-c1ccco1", "inhibition": "24.1%"},
      {"smiles": "CCn1nccc1C(=O)Nc1ccc(Cl)c(Cl)c1", "inhibition": "0.72%"},
      {"smiles": "CCOc1ccc(-n2cnc3c(=O)[nH]c(N)nc32)cc1", "inhibition": "8.78%"},
      {"smiles": "Nc1ccc(Oc2ccc(Cl)cc2)cc1", "inhibition": "33.6%"},
      {"smiles": "OC(c1nnc(-c2ccccc2)o1)c1cccs1", "note": "(configuration not stated)", "inhibition": "-26.1%"},
      {"smiles": "O=C1C=CC(=O)N1c1ccc(N2CCCCC2)cc1", "inhibition": "94% (active)"},
      {"smiles": "COc1cc2c(cc1OC)C(/C=C/c1ccco1)=NCC2", "inhibition": "1.07%"},
      {"smiles": "O=C(CCS(=O)(=O)c1ccccc1Cl)Nc1ccc(S(=O)(=O)Nc2ncccn2)cc1", "inhibition": "3.66%"},
      {"smiles": "CCN(CCNC(=O)C1=C(C)C(=O)OC12CCC(C)CC2)c1ccccc1", "note": "(configuration not stated)", "inhibition": "23.7%"},
      {"smiles": "Cc1cc(C)c(NC(=O)CN2C(=O)NC(Cc3ccccc3)C2=O)c(C)c1", "note": "(configuration not stated)", "inhibition": "11.3%"}
    ]}
  ]
}
